Measured values from the antibiotic and cytotoxicity screens of Wong et al. (2023).
Hit rate of the full screen: of about 39,000 compounds, about 1,500 (3.8%) were called active. Many of the other results were omitted from the sample, so actives are more common in it than they were.

test system: HSkMC (human skeletal muscle cells); test: cytotoxicity call (relative viability < 0.9); settings: 10 µM

Structure (SMILES)	cytotoxicity call
CC(C)=CCCC(C)(O)C1CC=C(C)CC1 (configuration not stated)	active
O=c1/c(=C/c2cccc(Cl)c2)c2cccc3cccc1c32	inactive
C[C@@H]1CN([C@H](C)CO)C(=O)Cc2cc(NC(=O)C3CCCCC3)ccc2O[C@H]1CN(C)C(=O)Nc1ccc(C(F)(F)F)cc1	inactive
Cc1noc(C)c1S(=O)(=O)Nc1ccc2c(c1)CC(=O)N([C@@H](C)CO)C[C@H](C)[C@@H](CN(C)CC1CC1)O2	inactive
Cc1noc(C)c1NC(=O)N(C)C[C@@H]1Oc2ccc(NC(=O)c3ccncc3)cc2CC(=O)N([C@H](C)CO)C[C@H]1C	inactive
C[C@H]1CN([C@@H](C)CO)C(=O)c2cccc(NC(=O)C3CCCCC3)c2O[C@@H]1CN(C)Cc1ccc(Cl)c(Cl)c1	inactive
C[C@@H]1CCCCO[C@@H](CN(C)S(=O)(=O)c2ccc(Cl)cc2)[C@H](C)CN([C@@H](C)CO)C(=O)c2cc(NC(=O)Nc3cccc4ccccc34)ccc2O1	inactive
O=C(N[C@@H](c1ccccc1)c1ccc2ccccc2n1)C1CCN(Cc2cccc(C(F)(F)F)c2)CC1	inactive
C[C@H](CO)N1C[C@H](C)[C@@H](CN(C)Cc2ccc(Cl)c(Cl)c2)Oc2ccc(NC(=O)Cc3cn(C)c4ccccc34)cc2CC1=O	inactive
C[C@H]1CCCCO[C@H](CN(C)Cc2ccccc2)[C@@H](C)CN([C@@H](C)CO)C(=O)c2cc(NC(=O)Nc3ccc(C(F)(F)F)cc3)ccc2O1	active
CC(C)(C)S(=O)N1Cc2cc(C(=O)NCc3ccc4c(c3)OCO4)nc(-c3cccc(-c4cccc(F)c4)c3)c2[C@H]1CCO (some centres not stated)	inactive
C[C@H](CO)N1C[C@H](C)[C@H](CN(C)C(=O)c2ccncc2)OCCCC[C@H](C)Oc2ccc(NS(=O)(=O)c3cn(C)cn3)cc2C1=O	inactive
CN(C)C(=O)c1ccc(-c2cccc(-c3nc(C(=O)NC4CCCC4)cc4c3[C@H](CCO)N([S@@](=O)C(C)(C)C)C4)c2)cc1	inactive
C[C@@H]1CCCCO[C@@H](CN(C)Cc2ccc(C(=O)O)cc2)[C@@H](C)CN([C@H](C)CO)C(=O)c2cc(NC(=O)CCC(F)(F)F)ccc2O1	inactive
C[C@@H]1CN([C@H](C)CO)C(=O)Cc2cc(NS(=O)(=O)c3ccc(F)cc3)ccc2O[C@@H]1CN(C)Cc1ccncc1	inactive
C[C@H](CO)N1C[C@H](C)[C@@H](CN(C)Cc2ccc(Cl)c(Cl)c2)Oc2ccc(NC(=O)Nc3ccc(C(F)(F)F)cc3)cc2C1=O	active
COc1ccc2c3c([nH]c2c1)[C@H](CO)N(C[C@]13CCN(CC1)S(=O)(=O)c1cn(cn1)C)C(=O)Nc1ccc(cc1)F	inactive
COc1ccc(-c2ccc3c(c2)O[C@H](CN(C)CC2CCOCC2)[C@@H](C)CN([C@@H](C)CO)S3(=O)=O)cc1	inactive
CO[C@H]1/C=C/C[C@H](C)[C@@H](C)S(=O)(=O)NC(=O)c2ccc3c(c2)N(C[C@@H]2CC[C@H]21)C[C@@]1(CCCc2cc(Cl)ccc21)CO3	active
C[C@H]1CN([C@@H](C)CO)C(=O)Cc2cc(NC(=O)Nc3ccccc3)ccc2O[C@@H]1CN(C)Cc1ccc(Oc2ccccc2)cc1	active
CC(C)(C)[S@](=O)N1Cc2cc(C(=O)N[C@H]3CCN(Cc4ccccc4)C3)nc(-c3cccc(-c4cccnc4)c3)c2[C@@H]1CCO	inactive

Structure (SMILES)	cytotoxicity call
N#Cc1c(N)nc(SCc2csc(-c3ccc(Cl)cc3)n2)c(C#N)c1-c1ccc(OCCO)cc1	active
CNC[C@H]1Oc2ccc(NS(=O)(=O)c3cn(C)cn3)cc2CC(=O)N([C@@H](C)CO)C[C@@H]1C	inactive
CC=Cc1ccc2n(c1=O)C[C@H]1[C@H](CO)[C@@H](C(=O)NC3CCC3)[C@@H]2N1S(=O)(=O)c1cn(C)cn1	inactive
COc1ccc(CN(C)C[C@@H]2OCCCC[C@@H](C)Oc3ccc(NC(=O)c4ccncc4)cc3C(=O)N([C@H](C)CO)C[C@H]2C)cc1	inactive
C[C@H]1CCN=C(N)S1	inactive
COC(=O)C1(C)CCCC2(C)c3ccc(O)c(C(C)C)c3CCC12 (configuration not stated)	active
C[C@@H]1CCCCO[C@H](CN(C)Cc2ccc(Cl)c(Cl)c2)[C@@H](C)CN([C@H](C)CO)C(=O)c2cc(NC(=O)c3ccccc3)ccc2O1	inactive
CS(=O)(=O)Nc1ccc2c(c1)[C@@H]1C[C@@H](CC(=O)NCc3ccc(-c4ccccc4)cc3)O[C@@H](CO)[C@@H]1O2	active
C[C@@H]1CCCCO[C@H](CN(C)C(=O)Nc2ccccc2)[C@@H](C)CN([C@H](C)CO)C(=O)c2cc(NC(=O)c3ccncc3)ccc2O1	inactive
CO[C@@H]1CN(C)C(=O)c2cc(NS(C)(=O)=O)ccc2OC[C@H](C)N(C(=O)C2CCCCC2)C[C@@H]1C	inactive
COc1ccc(NC(=O)Nc2ccc3c(c2)C(=O)N([C@H](C)CO)C[C@@H](C)[C@H](CN(C)C(=O)Nc2c(C)noc2C)OCCCC[C@@H](C)O3)cc1	inactive
NC1CCN(Cc2ccccc2)CC1	inactive
COc1ccc(S(=O)(=O)Nc2ccc3c(c2)C(=O)N([C@@H](C)CO)C[C@H](C)[C@H](CN(C)Cc2ccc(C(F)(F)F)cc2)OCCCC[C@H](C)O3)cc1	active
c1nc(N2CCOCC2)nc(N2CCOCC2)n1	inactive
COc1ccccc1C#Cc1ccc2c(c1)O[C@@H](CN(C)Cc1cncnc1)[C@H](C)CN([C@H](C)CO)S2(=O)=O	active
COc1cc2c(cc1OC)CN(C[C@H]1C[C@H](c3ccccc3)O[C@H](c3ccc(NC(=O)CCCCCCC(=O)NO)cc3)O1)CC2	active
C[C@H](CO)N1C[C@H](C)[C@@H](CN(C)Cc2ccc(Oc3ccccc3)cc2)Oc2ccc(NC(=O)Nc3ccccc3)cc2C1=O	inactive
C[C@H]1CN([C@@H](C)CO)S(=O)(=O)c2ccc(C#Cc3cccc(F)c3)cc2O[C@@H]1CN(C)S(=O)(=O)c1cn(C)cn1	inactive
CO[C@H]1CN(C)C(=O)c2cc(NS(=O)(=O)c3cn(C)cn3)ccc2OC[C@@H](C)N(Cc2cccc(F)c2)C[C@H]1C	inactive
C[C@H]1CN([C@@H](C)CO)C(=O)c2cc(NC(=O)Cc3cn(C)c4ccccc34)ccc2O[C@H]1CN(C)C(=O)Nc1cccc2ccccc12	inactive
COc1ccccc1C#Cc1ccc2c(c1)O[C@@H](CN(C)Cc1cccnc1)[C@H](C)CN([C@@H](C)CO)S2(=O)=O	active

Structure (SMILES)	cytotoxicity call
C[C@@H]1CCCCO[C@H](CN(C)CC2CC2)[C@@H](C)CN([C@H](C)CO)C(=O)c2cc(NC(=O)CCC(F)(F)F)ccc2O1	inactive
C=CC[C@@H](CC(=O)N(CCO)Cc1ccccc1)C(=O)N[C@H](COC(=O)[C@@H](CC=C)Cc1ccc(F)cc1)Cc1c[nH]c2ccccc12	active
COc1ccc(NC(=O)N(C)C[C@@H]2Oc3c(NS(C)(=O)=O)cccc3C(=O)N([C@@H](C)CO)C[C@@H]2C)cc1	inactive
COc1ccc(S(=O)(=O)Nc2ccc3c(c2)OC[C@@H](C)N(C)C[C@@H](C)[C@H](OC)CN(C)C3=O)cc1	inactive
CNc1cccc(CN)c1	inactive
C[C@H](CO)N1C[C@H](C)[C@@H](CN(C)Cc2ccc(C(=O)O)cc2)Oc2ccc(NC(=O)Nc3ccc(C(F)(F)F)cc3)cc2CC1=O	inactive
Cc1noc(C)c1S(=O)(=O)N(C)C[C@H]1Oc2ccc(NS(C)(=O)=O)cc2CC(=O)N([C@@H](C)CO)C[C@H]1C	inactive
CC[C@H](C)C[C@H](C)CCCCCCCCC(=O)N[C@H]1C[C@@H](O)[C@@H](NCCN)NC(=O)[C@@H]2[C@@H](O)CCN2C(=O)[C@H]([C@H](O)CCN)NC(=O)[C@H]([C@H](O)[C@@H](O)c2ccc(O)cc2)NC(=O)[C@@H]2C[C@@H](O)CN2C(=O)[C@H]([C@@H](C)O)NC1=O	inactive
C[C@@H]1CCCCO[C@@H](CN(C)CC2CC2)[C@@H](C)CN([C@H](C)CO)C(=O)c2cc(NC(=O)Nc3ccc(C(F)(F)F)cc3)ccc2O1	inactive
C[C@@H]1CN([C@H](C)CO)C(=O)c2cc(NC(=O)C3CCCCC3)ccc2O[C@@H](C)CCCCO[C@H]1CN(C)S(=O)(=O)c1cccs1	inactive
O=C1N[C@H](Cc2c[nH]c3ccccc23)COC(=O)[C@@H](Cc2ccc(F)cc2)CCC=CC[C@H]1CC(=O)N(CCO)Cc1ccccc1	inactive
O=C1CN(S(=O)(=O)Cc2ccccc2)C[C@H]2[C@@H](c3ccc(C#Cc4ccc(F)cc4)cc3)[C@H](CO)N12	inactive
COc1ccc(NC(=O)Nc2cccc3c2O[C@@H](CN(C)Cc2ccc(C(F)(F)F)cc2)[C@@H](C)CN([C@H](C)CO)C3=O)cc1	inactive
C[C@H]1CN([C@@H](C)CO)C(=O)c2cc(NC(=O)Nc3ccc(C(F)(F)F)cc3)ccc2O[C@@H]1CN(C)Cc1ccc2c(c1)OCO2	active
C[C@H]1CN([C@@H](C)CO)C(=O)c2cccc(NC(=O)c3nc4ccccc4s3)c2O[C@H]1CN(C)S(C)(=O)=O	inactive
Cc1noc(C)c1NC(=O)N(C)C[C@@H]1Oc2ccc(NC(=O)Nc3ccc(C(F)(F)F)cc3)cc2C(=O)N([C@H](C)CO)C[C@@H]1C	inactive
CCOc1cc(OCC)cc(C(=O)N[C@@H](Cc2ccc(-n3cc(-c4ccc(C(=O)NO)s4)nn3)cc2)C(=O)OC)c1	inactive
COc1ccc(NC(=O)Nc2cccc3c2O[C@H](CN(C)Cc2ccc(-c4ccccc4)cc2)[C@H](C)CN([C@@H](C)CO)C3=O)cc1	inactive
C[C@@H]1CN([C@H](C)CO)C(=O)c2cc(NC(=O)Nc3ccc(C(F)(F)F)cc3)ccc2O[C@@H]1CN(C)Cc1ccc(Cl)c(Cl)c1	active
C[C@@H]1CN([C@@H](C)CO)C(=O)c2cc(NC(=O)Nc3ccc4c(c3)OCO4)ccc2O[C@@H]1CN(C)Cc1ccc(C(F)(F)F)cc1	inactive
